Here are results for 39 compounds from PubChem BioAssay (NCI).

The panel holds about 83,000 compounds, 20% with a hit somewhere; the sample as a whole holds those more often.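 Results are percent growth after 48 hours of single-concentration exposure. 100 means growth as in untreated cells, lower positive values show inhibition; negative values down to -100 show cell death.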 A number with no mark means an inactive call. Calls of active or inactive are those of the source. How the source made its calls: active means growth percent below 10; inactive means the rest.

The first assay relates to HCT-15 colon. As to the kind of experiment: NCI-60 one-dose screen, 48 h (100 = growth as untreated, 0 = no growth, -100 = all killed). The settings on record: 10 µM unless noted.
`O=[N+]([O-])c1cccc(-c2nc3sccn3c2-c2ccnc(NCCCNS(=O)(=O)c3ccc(Cl)cc3)n2)c1`: the growth is 35.2%.
In the case of `CCC(=O)Oc1ccc(/C(=C(/C)Cc2cccc(OC)c2)c2ccc(OCCN(C)C)cc2)cc1`, the growth is 48.2%.
Regarding `COc1ccc(N2CCN(Cc3cc(C(=O)/C=C/c4c[nH]c5ccccc45)ccc3O)CC2)cc1`, the growth was 98.7%.
In the case of `COc1ccc(-c2nc(/C=C3/C(=O)Nc4ccc(F)cc43)c3ccccn23)cc1`, the growth is 107%.
For `CCN(CC)c1ccc(/C=C2\Oc3ccc(O)c(I)c3C2=O)cc1`, the growth was 37%.
`N[C@H]1CN(C(=O)c2cc3cc(Br)c(F)c(F)c3[nH]2)C[C@@H]1O`: the growth is 102%.
For the compound `COc1ccc(/C=C\c2cc(OC)c(OC)c(OC)c2)cc1OC(=O)c1cccc(Cn2cc(CCOC(=O)c3cccc(Cn4nnc5c4C(=O)c4ccccc4C5=O)c3)nn2)c1`, the growth is 10.5%.
Same read-out and setting: the result for `N[C@@H]1CCN(C(=O)c2cc3cc(Cl)c(F)c(F)c3[nH]2)C1` reads 96.8%.
Same read-out and setting: the same measure for `CC(C)(C)Nc1c(-c2cccs2)nc2ncccn12`: 102%.
For the compound `O=C1/C(=C/c2ccccc2)Oc2ccc(O)c(I)c21`, the growth is 94.5%.
Regarding `COc1ccc(OC)c(/C=C2\Oc3cc(OCCCN4CCCC4)ccc3C2=O)c1`, the growth was 20%.
For the compound `COc1ccc(S(=O)(=O)Nc2cc(/C=C\c3cc(OC)c(OC)c(OC)c3)cc(OC)c2OC)cc1`, the growth was 15%.
As to `COc1ccc(/C=C2\Oc3cc(OCCCN4CCCC4)ccc3C2=O)cc1`, the growth was 26.3%.
Take `FC(F)(F)c1ccccc1-c1cn2c(ccc3ccccc32)n1`: the growth was 55.4%.
In the case of `Cc1nn(-c2ccc(Cl)cc2)c2ncnc(N/N=C/c3cccc([N+](=O)[O-])c3)c12`, the growth was 100%.
As to `c1ccc(Nc2nc(Nc3ccccc3)nc(Nc3ccccc3)n2)cc1`, the growth is 82.9%.
For the compound `COc1ccc(-c2nc(N3CCCC3=O)sc2Br)cc1OC`, the growth was 89.8%.
As to `NC1N=C(SCC(=O)N2CCN(c3cc4c(cc3F)c(=O)c(C(=O)O)cn4C3CC3)CC2)NC(=O)/C1=C/c1ccc(Cl)cc1` (stereo not given), the growth was 97.3%.
For `Clc1ccc(-c2nc3ccccc3s2)cc1Cl`, the growth was 96.6%.
In the case of `O=C(NS(=O)(=O)c1ccc2ccccc2c1)n1cc(-c2ccncc2)c(-c2ccc(Cl)c(O)c2)n1`, the growth is 82.1%.
In the case of `O=C(O)/C=C/C(=O)c1ccc(Cl)cc1`, the growth is 103%.
`CCCCN(CCCC)C(=O)CC`: the growth is 101%.
Consider `O=c1c2sc3ncccc3c2nnn1-c1ccccc1`, for which the growth is 96%.
Turning to `COc1ccc(/C=C2\Oc3cc(OCCCN4CCCC4)ccc3C2=O)c(OC)c1`, the growth was 17.8%.
For the compound `CCCCN(CCCC)c1ccc(C(=N)c2ccc(N(CCCC)CCCC)cc2)cc1`, the growth is -91.9% (active).
With `CN1C(=O)N(C)C2C1NN=c1s/c(=C\C=C\c3ccccc3)c(=O)n12` (stereo not given), the growth was 32.4%.

Another assay has as its system HT29 colon. Described as above. The settings on record: 10 µM unless noted.
Take `O=C(Nc1ccc2c(c1)OCO2)C(=O)c1c[nH]c2cc(F)ccc12`: the growth is 62%.
As to `O=C(Nc1cccc(-n2cc(-c3ccncc3)c(-c3ccc(Cl)c(O)c3)n2)c1)Nc1cc(C(F)(F)F)cc(C(F)(F)F)c1`, the growth is -56% (active).
On the same count and under the same terms, the same measure for `N/C(=N\C(N)=N\c1nc2ccccc2s1)c1ccncc1`: 27.7%; for `O=S(=O)(NCCNc1nccc(-c2c(-c3cccc(O)c3)nc3sccn23)n1)c1ccc(F)cc1`: 38.3%; for `CN1C(=O)N(C)C2C1NN=c1s/c(=C\c3cccnc3)c(=O)n12` (stereo not given): 49.1%.
`CN1CCN(Cc2ccc(NC(=O)c3cncc(C#Cc4cnc(N)c5ccncc45)c3)cc2C(F)(F)F)CC1`: the growth was 9.95% (active).
Regarding `O=C(Nc1ccncc1)C(=O)c1cn(S(=O)(=O)c2ccc(Br)cc2)c2ccccc12`, the growth is 11.6%.
As for `CN(C)CCCN(c1nc(C(Cl)(Cl)Cl)ns1)c1nc(C(Cl)(Cl)Cl)ns1`, the growth was 0.235% (active).
In the case of `COc1ccc(-c2nc3sc(-c4cc(OC)c(OC)c(OC)c4)nn3c2/C=C2/C(=O)Nc3ccc(F)cc32)cc1`, the growth is -49.9% (active).
In the case of `Cc1ccc(S(=O)(=O)NCCNc2cc(-c3cn(C(C)(C)C)nc3-c3cccc(O)c3)ccn2)cc1`, the growth was 17.2%.
In the case of `COc1cccc(/C=C2\Oc3cc(OCCCN4CCCC4)ccc3C2=O)c1`, the growth is 17.8%.
On the same count and under the same terms, the result for `COc1ccc(Nc2[nH]n3c(=O)cc(-c4ccccc4)nc3c2C(=O)Nc2ccc(C)cc2)c(OC)c1` reads 112%; that for `Cc1ccc(S(=O)(=O)c2nc(-c3ccccc3)oc2S(C)(=O)=O)cc1`, -6.17% (active); that for `O=[N+]([O-])c1cccc(-c2nc3sccn3c2-c2ccnc(NCCCNS(=O)(=O)c3ccc(Cl)cc3)n2)c1`, 56.4%.
As to `CCC(=O)Oc1ccc(/C(=C(/C)Cc2cccc(OC)c2)c2ccc(OCCN(C)C)cc2)cc1`, the growth was 43.7%.
As for `COc1ccc(N2CCN(Cc3cc(C(=O)/C=C/c4c[nH]c5ccccc45)ccc3O)CC2)cc1`, the growth is 106%.
As to `COc1ccc(-c2nc(/C=C3/C(=O)Nc4ccc(F)cc43)c3ccccn23)cc1`, the growth was 103%.
On to `CCN(CC)c1ccc(/C=C2\Oc3ccc(O)c(I)c3C2=O)cc1`, for which the growth is 72.4%.
On to `N[C@H]1CN(C(=O)c2cc3cc(Br)c(F)c(F)c3[nH]2)C[C@@H]1O`, for which the growth was 103%.
For the compound `COc1ccc(/C=C\c2cc(OC)c(OC)c(OC)c2)cc1OC(=O)c1cccc(Cn2cc(CCOC(=O)c3cccc(Cn4nnc5c4C(=O)c4ccccc4C5=O)c3)nn2)c1`, the growth is 12.2%.
For `N[C@@H]1CCN(C(=O)c2cc3cc(Cl)c(F)c(F)c3[nH]2)C1`, the growth was 88%.
Still for that read-out and setting: the result for `CC(C)(C)Nc1c(-c2cccs2)nc2ncccn12` reads 103%.
`O=C1/C(=C/c2ccccc2)Oc2ccc(O)c(I)c21`: the growth was 105%.
For `COc1ccc(OC)c(/C=C2\Oc3cc(OCCCN4CCCC4)ccc3C2=O)c1`, the growth was 10.3%.
As for `COc1ccc(S(=O)(=O)Nc2cc(/C=C\c3cc(OC)c(OC)c(OC)c3)cc(OC)c2OC)cc1`, the growth is 2.32% (active).
Consider `COc1ccc(/C=C2\Oc3cc(OCCCN4CCCC4)ccc3C2=O)cc1`, for which the growth is 17%.
For the compound `FC(F)(F)c1ccccc1-c1cn2c(ccc3ccccc32)n1`, the growth was 42.2%.
Same read-out and setting: the result for `Cc1nn(-c2ccc(Cl)cc2)c2ncnc(N/N=C/c3cccc([N+](=O)[O-])c3)c12` reads 90.7%; that for `c1ccc(Nc2nc(Nc3ccccc3)nc(Nc3ccccc3)n2)cc1`, 75.3%; that for `COc1ccc(-c2nc(N3CCCC3=O)sc2Br)cc1OC`, 82.7%.
In the case of `NC1N=C(SCC(=O)N2CCN(c3cc4c(cc3F)c(=O)c(C(=O)O)cn4C3CC3)CC2)NC(=O)/C1=C/c1ccc(Cl)cc1` (stereo not given), the growth is 111%.
Turning to `Clc1ccc(-c2nc3ccccc3s2)cc1Cl`, the growth is 97.2%.
Still for that read-out and setting: the result for `O=C(NS(=O)(=O)c1ccc2ccccc2c1)n1cc(-c2ccncc2)c(-c2ccc(Cl)c(O)c2)n1` reads 70.3%; that for `O=C(O)/C=C/C(=O)c1ccc(Cl)cc1`, 91.3%.
`CCCCN(CCCC)C(=O)CC`: the growth was 110%.
With `O=c1c2sc3ncccc3c2nnn1-c1ccccc1`, the growth was 109%.
As to `COc1ccc(/C=C2\Oc3cc(OCCCN4CCCC4)ccc3C2=O)c(OC)c1`, the growth was 10.2%.
The same measure, in the same setting: the same measure for `CCCCN(CCCC)c1ccc(C(=N)c2ccc(N(CCCC)CCCC)cc2)cc1`: -81.1% (active).
Turning to `CN1C(=O)N(C)C2C1NN=c1s/c(=C\C=C\c3ccccc3)c(=O)n12` (stereo not given), the growth was 20.7%.
